This note sets out measurements from the supplement of paper PMC9262897, “Low-cost anti-mycobacterial drug discovery using engineered E. coli” (Nature Communications, 2022).

Structures are written as SMILES. Where a name gives a salt, the structure may show the parent alone. ± gives the standard deviation of the averaged measurements.

The test relates to E. coli TESEC Mtb Alr. The test is described as follows: growth (OD600 after 10 h); higher = more growth (less inhibition). The settings on record: arabinose 100000 nM; compound 0.1 mM; raw OD600 reference: median of DMSO wells 0.201, cell-free background 0.041. As to the method:
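TESEC Mtb Alr E. coli, or the Alr+ wild-type control, in 384-well plates with Prestwick library compounds at 0.1 mM and 1% DMSO, across arabinose induction levels of 1E3 to 1E7 nM. Growth is read as OD600 after 10 h at 37 °C in triplicate biological replicates.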
As to `CCCNC(C)(C)COC(=O)c1ccccc1` [Meprylcaine hydrochloride], the growth is 0.211 ± 0.0098.
The same measure for `CN1CCC(=C2c3ccccc3CCc3cccnc32)CC1` [Azatadine maleate]: 0.178 ± 0.0055; for `CNC(=C[N+](=O)[O-])NCCSCc1csc(CN(C)C)n1` [Nizatidine]: 0.21 ± 0.015.
The same measure for `Fc1ccc(C(c2ccc(F)cc2)N2CCN(C/C=C/c3ccccc3)CC2)cc1` [Flunarizine dihydrochloride]: 0.116 ± 0.012; for `CC(C(=O)O)c1cccc(C(=O)c2ccccc2)c1` (stereo not given) [Ketoprofen]: 0.172 ± 0.012; for `C1N2CN3CN1CN(C2)C3` [Methenamine]: 0.198 ± 0.025.
`Cc1c(N(C)CS(=O)(=O)O)c(=O)n(-c2ccccc2)n1C` [Dipyrone] returned a growth of 0.217 ± 0.023.
As for `Cc1onc(-c2ccccc2)c1-c1ccc(S(N)(=O)=O)cc1` [Valdecoxib], the growth was found to be 0.148 ± 0.0053.
Under `O=C(C1CCCCC1)N1CC(=O)N2CCc3ccccc3C2C1` (stereo not given) [Praziquantel] stands 0.214 ± 0.021.
The same measure for `Clc1ccc(Cn2c(CN3CCCC3)nc3ccccc32)cc1` [Clemizole hydrochloride]: 0.106 ± 0.049; for `O=C(O)c1ccccc1OP(=O)(O)O` [Fosfosal]: 0.192 ± 0.026.
The same measure for `COc1ccc(C2CNC(=O)C2)cc1OC1CCCC1` (stereo not given) [Rolipram]: 0.177 ± 0.0086; for `CCC1=C(C)CN(C(=O)NCCc2ccc(S(=O)(=O)NC(=O)N[C@H]3CC[C@H](C)CC3)cc2)C1=O` [Glimepiride]: 0.161 ± 0.0087; for `CC(=O)Nc1c(I)c(C(=O)N[C@H]2C(O)O[C@H](CO)[C@@H](O)[C@@H]2O)c(I)c(N(C)C(C)=O)c1I` (stereo not given in full) [Metrizamide]: 0.238 ± 0.034.
The molecule `CN(C(=O)C(Cl)Cl)c1ccc(OC(=O)c2ccco2)cc1` [Diloxanide furoate] gave a growth of 0.169 ± 0.0067.
`Cc1c(Cl)cccc1Nc1ccccc1C(=O)O` [Tolfenamic acid]: the growth is 0.0477 ± 0.0013.
Under `COc1ccc(C(=O)CC(=O)c2ccc(C(C)(C)C)cc2)cc1` [Avobenzone] stands 0.176 ± 0.02; under `NCc1ccccc1CC(=O)N[C@@H]1C(=O)N2C(C(=O)O)=C(CSc3nnnn3CC(=O)O)CS[C@H]12` [Ceforanide], 0.238 ± 0.016.
In turn, `CN(C)CCCN1c2ccccc2CCc2ccccc21` [Imipramine hydrochloride] showed a growth of 0.212 ± 0.014.
The same measure for `COc1ccc(-c2cc(=O)c3c(O)cc(O[C@@H]4O[C@H](CO[C@@H]5O[C@@H](C)[C@H](O)[C@@H](O)[C@H]5O)[C@@H](O)[C@H](O)[C@H]4O)cc3o2)cc1O` [Diosmin]: 0.248 ± 0.011.
The same measure for `COC(=O)N/N=C/c1c[n+]([O-])c2ccccc2[n+]1[O-]` [Carbadox]: 0.116 ± 0.003; for `N=C(N)NC(=O)c1nc(Cl)c(N)nc1N` [Amiloride hydrochloride dihydrate]: 0.255 ± 0.016.
Under `Nc1nc(Cl)nc2c1ncn2[C@H]1C[C@H](O)[C@@H](CO)O1` [Cladribine] stands 0.118 ± 0.018; under `CO[C@@]1(NC(=O)C2SC(=C(C(N)=O)C(=O)O)S2)C(=O)N2C(C(=O)O)=C(CSc3nnnn3C)CS[C@@H]21` (stereo not given in full) [Cefotetan], 0.03763 ± 0.00032; under `CC(=O)O[C@H]1C[C@@]2(C)[C@@H](C[C@@H](O)[C@H]3[C@@]4(C)CC[C@@H](O)[C@@H](C)[C@@H]4CC[C@@]32C)/C1=C(\CCC=C(C)C)C(=O)O` [Fusidic acid sodium salt], 0.0429 ± 0.0003.
Molecule `COc1ccc(CN(CCN(C)C)c2ccccn2)cc1` [Pyrilamine maleate] yielded a growth of 0.179 ± 0.008.
The same measure for `C#C[C@]1(O)CC[C@H]2[C@@H]3CCC4=Cc5oncc5C[C@]4(C)[C@H]3CC[C@@]21C` [Danazol]: 0.152 ± 0.012.
Under `CCN(CC)C(C)CN1c2ccccc2Sc2ccccc21` (stereo not given) [Ethopropazine hydrochloride] stands 0.172 ± 0.003; under `CCCNC(C)C(=O)Nc1c(C)csc1C(=O)OC` (stereo not given) [Articaine hydrochloride], 0.213 ± 0.013; under `Cc1ccc(Cl)c(Nc2ccccc2C(=O)O)c1Cl` [Meclofenamic acid sodium salt monohydrate], 0.0566 ± 0.00087.
Under `CC(=O)Nc1ccc(OCC(O)CNC(C)C)cc1` (stereo not given) [Practolol] stands 0.229 ± 0.04; under `CN(C)CCOC(=O)COc1ccc(Cl)cc1` [Meclofenoxate hydrochloride], 0.199 ± 0.013; under `NCCNCCNCCNCCN` [Tetraethylenepentamine pentahydrochloride], 0.217 ± 0.028.
`C#C[C@]1(O)CC[C@H]2[C@@H]3CCC4=CC(=O)CC[C@@H]4[C@H]3CC[C@@]21C` [Norethindrone] gave a growth of 0.179 ± 0.012.
The molecule `Nc1c(Br)cc(Br)cc1CN[C@H]1CC[C@H](O)CC1` [Ambroxol hydrochloride] showed a growth of 0.18 ± 0.031.
